From PubChem BioAssay

Assay: growth of efflux-deficient E. coli DRC39 – strain DRC39, OD650, 24 h, E. coli filamentation inducers, primary screen (AID 1178);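 further: growth measured as culture turbidity by optical density at 650 nm; test concentration not given here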
Conditions: E. coli DRC39 acrAB, higher = more signal, called active from +8 up or from −8 down

z-score, inactive:
CCOC(=O)[C@H](CC(C)C)NC(=O)CCC1CC(OC(=O)NCc2cccc3ccccc23)CC2(CCCC(COC(=O)NCCOC)O2)O1 (some centres undefined) 0.521
CON=C1[C@H]2CCn3c(=O)n(-c4ccccc4)c(=O)n3[C@H]2[C@H](O)[C@@H]2O[C@H]12 0.0966
CO[C@@H]1COC(=O)CC=C[C@@H](C)[C@@H]2C=C[C@H](O)[C@@H](COC(=O)CC=C[C@H]1C)O2 0.619
COC(=O)[C@@H]1CC[C@H](C)[C@@H](c2ccc(C)cc2)N1C(=O)c1ccc(C=NOCC[C@@H]2C=C[C@H](OC(C)=O)[C@@H](COC(C)=O)O2)cc1 0.667
CCOC(=O)CCN1C(=O)[C@H]2[C@H]3[C@H](O)[C@H](O)CC(=NOCc4ccccc4)[C@H]3CC[C@H]2C1=O 0.955
CCOC(=O)NN=C1C[C@@H](O)[C@@H](O)[C@@H]2[C@@H]3C(=O)N(c4cccc(Oc5ccccc5)c4)C(=O)[C@@H]3CC[C@H]12 0.0624
COC(=O)CC=C[C@@H](C)[C@@H](C=NOC(C)CN1CCCc2nc(C)c(C)cc21)OC (some centres undefined) -0.222

Assay: growth of efflux-deficient E. coli DRC39 – strain DRC39, OD650, 48 h, E. coli filamentation inducers, primary screen (AID 1179);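 further: screen aims at cell division blockers that make cells filament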
Conditions: E. coli DRC39 delta-acrAB growth, higher = more signal, called active from +8 up or from −8 down

z-score, inactive:
C[C@@H]1NC(=O)[C@@H](C)COC(=O)[C@H](C)NC(=O)[C@@H](C)COC1=O -1.87
C[n+]1ccc(-c2ccc(CO)cc2)cc1 -0.0742
O=C1C[C@@H](O)[C@@H](O)[C@@H]2[C@@H]3C(=O)N(C[C@@H]4CCCO4)C(=O)[C@@H]3CC[C@H]12 0.17
CCN1C(=O)[C@@H]2[C@H]3C(=CC[C@@H]2C1=O)C1(OCCCO1)[C@H]1O[C@H]1[C@H]3O -0.985
COC(=O)C=CCCc1coc(C=CCNC(=O)OC)n1 -0.542
COC(=O)CC=C[C@@H](C)[C@@H](C=NO[C@@H](C)c1cn([C@H](CO)Cc2ccccc2)nn1)NS(=O)(=O)c1ccc(C)cc1 0.364
O=C(NN=C1C[C@@H](O)[C@@H](O)[C@@H]2[C@@H]3C(=O)N(C[C@@H]4CCCO4)C(=O)[C@@H]3CC[C@@H]12)OCc1ccccc1 0.118
CCOC(=O)C1=NO[C@@]2(C=C(Br)C3(OCCCO3)[C@H]3O[C@H]32)C1 0.643
COCCNC(=O)OCC1CCCC2(CC(OC(=O)NCc3ccc4c(c3)OCO4)CC(CCC(=O)N[C@@H](C)C(=O)OC)O2)O1 (some centres undefined) -0.49
COc1ccc(COC(=O)NN=C2C[C@@H](O)[C@@H](O)[C@@H]3[C@@H]4C(=O)N(c5ccc(F)cc5F)C(=O)[C@@H]4CC[C@H]23)cc1 0.138
CC(CCN1CCCc2nc(C)c(C)cc21)=NOC(C)CN1CCCCc2nc(C)c(C)cc21 (centres undefined) -0.554
COC(=O)CC=C[C@@H](C)[C@@H](C=NOCC[C@@H]1C=C[C@H](OC(C)=O)[C@@H](COC(C)=O)O1)OC 0.138
CC(CCN1CCCCc2nc(C)c(C)cc21)=NOC[C@@H](O)COCc1ccco1 0.562
CCOC(=O)[C@H](Cc1ccccc1)NC(=O)CCC1CC(OC(=O)NCc2cccc3ccccc23)CC2(CCCC(COC(=O)NCc3cccc(C(F)(F)F)c3)O2)O1 (some centres undefined) -0.215
CCOC(=O)[C@H](CC(C)C)NC(=O)CCC1CC(OC(=O)NCCc2ccc(F)cc2)CC2(CCCC(COC(=O)NCCOc3ccccc3)O2)O1 (some centres undefined) 0.168
COC(=O)[C@H]1[C@@H](O)[C@@]2(O)c3ccccc3O[C@@]2(c2ccccc2)[C@@H]1c1ccccc1 -0.446
C#CCCCON=C1C[C@@H](O)[C@@H](O)[C@@H]2[C@@H]3C(=O)N(C(C)(C)C)C(=O)[C@@H]3CC[C@H]12 0.221
CO[C@@H]1C=CCC(=O)N[C@@H](C)C(=O)OC[C@@H](OC)[C@H](C)CCCC(=O)OC[C@H]1C 0.174
CON=C[C@@H](C)[C@H](OCc1ccccc1)C(C)C -2.73
Cc1ccc(S(=O)(=O)n2c3ccccc3c3nnc(C(=O)c4ccccc4)nc32)cc1 0.0979
CC(C)CON=C1C[C@@H](O)[C@@H](O)[C@@H]2[C@@H]3C(=O)N(C4CCCCC4)C(=O)[C@@H]3CC[C@H]12 0.272
CO[C@@H]1COC(=O)CC=C[C@@H](C)[C@H](OC)COC(=O)[C@@H](C)COC(=O)CC=C[C@H]1C 0.733
